These results are taken from PubChem BioAssay AID2283134 (EPA ToxCast).

Records with an inconclusive call do not appear. Activity calls are given as the source filed them. Rule for the calls: active = hit-call score of the fitted dose curve at least 0.9, where 1 is the maximum; inconclusive = response in the unintended direction; inactive = score below 0.9.

Sequence of human Checkpoint Kinase 1 (CHK1), CHEK1 (gene 1111) (O14757 whole entry, looked up): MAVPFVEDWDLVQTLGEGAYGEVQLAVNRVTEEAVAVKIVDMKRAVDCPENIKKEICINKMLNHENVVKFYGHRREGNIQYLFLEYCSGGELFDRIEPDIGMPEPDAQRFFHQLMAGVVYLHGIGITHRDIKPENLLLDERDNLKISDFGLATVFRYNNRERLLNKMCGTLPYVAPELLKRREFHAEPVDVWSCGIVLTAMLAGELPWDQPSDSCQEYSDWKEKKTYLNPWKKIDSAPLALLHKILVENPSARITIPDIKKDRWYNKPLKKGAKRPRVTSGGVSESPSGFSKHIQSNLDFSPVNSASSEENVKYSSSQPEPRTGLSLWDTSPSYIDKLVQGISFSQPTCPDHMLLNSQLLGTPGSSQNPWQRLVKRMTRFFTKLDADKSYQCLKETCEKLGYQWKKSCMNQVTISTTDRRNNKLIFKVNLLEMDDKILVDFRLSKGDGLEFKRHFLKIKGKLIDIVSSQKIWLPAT

This assay has as its target human Checkpoint Kinase 1 (CHK1), CHEK1 (gene 1111) (UniProt O14757). As to the kind of experiment: NVS_ENZ_hCHK1: NovaScreen (NVS) Enzymatic Assay for human Checkpoint Kinase 1 (CHK1). How it is done: NVS_ENZ_hCHK1 is a biochemical, single-readout assay that uses extracted gene-proteins in a cell-free assay. Measurements were taken 1 hour after chemical dosing in a 96-well plate.NVS_ENZ_hCHK1 is one of one assay component(s) measured or calculated from the NVS_ENZ_hCHK1 assay. It is designed to make measurements of enzyme activity, a form of enzyme reporter, as detected with fluorescence intensity signals by Fluorescence and electrophoretic mobility shift technology.Data from the assay component NVS_ENZ_hCHK1 was analyzed into 1 assay endpoint. This assay endpoint, NVS_ENZ_hCHK1, was analyzed in the positive analysis fitting direction relative to DMSO as the negative control and baseline of activity. Using a type of enzyme reporter, loss-of-signal activity can be used to understand changes in the enzymatic activity as they relate to the gene CHEK1. Furthermore, this assay endpoint can be referred to as a primary readout, because this assay has produced multiple assay endpoints where this one serves a enzymatic activity function. To generalize the intended target to other relatable targets, this assay endpoint is annotated to the kinase intended target family, where the subfamily is serine/threonine kinase. […]
For the molecule `N#Cc1c(Cl)c(Cl)c(Cl)c(C#N)c1Cl`, the molecule was called inactive.
